Bioassay records (PubChem)
Pf growth 96h = P. falciparum growth inhibition at 96 hours; Potency, µM (doses to about 28.7 µM), without a hit: top-dose activity change, negative = inhibition, actives largely listed as inhibitors; actives 6.9% (n = 320,000); P. falciparum luciferase reporter growth, 96 h
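96 h incubation, 37 C, 5% CO2, of luciferase-reporter P. falciparum-infected RBCs (2% hematocrit, 0.05% parasitemia final) with test compounds; endpoint luminescence.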
AMA1 RON2 block = disrupts binding of P. falciparum AMA1 to RON2; actives 0.2% (n = 360,000); Potency, µM (titrated, usually from 58.2 µM), for the others: at the highest dose activity change, negative = inhibition, usual class: inhibitors; AlphaScreen AMA1-biotinylated RON2 peptide binding;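 note: 0% = vehicle wells and -100% = peptide control; nearly all actives have a fitted effect of over 45% in size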
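AMA1 (3D7) with his tag at 25 nM final met compounds first, then biotinylated RON2 peptide at 25 nM; detection used donor plus acceptor beads, 10 µg/mL apiece, read by AlphaScreen after 30 min at room temperature.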
AmpC detergent = AmpC beta-lactamase inhibition with detergent present. AmpC hydrolysis of nitrocefin, absorbance 480 nm, 0.01% Triton. actives 0.041% (n = 370,000). AID 485294. P00811. Potency, µM (top dose mostly 114 µM), for inactives: top-dose activity change, negative = inhibition, most hits filed as inhibitors;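 note: 0% = no-compound wells and -100% = no-enzyme wells; nearly all actives have a fitted effect of over 25% in size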
Target sequence (P00811 whole entry, looked up): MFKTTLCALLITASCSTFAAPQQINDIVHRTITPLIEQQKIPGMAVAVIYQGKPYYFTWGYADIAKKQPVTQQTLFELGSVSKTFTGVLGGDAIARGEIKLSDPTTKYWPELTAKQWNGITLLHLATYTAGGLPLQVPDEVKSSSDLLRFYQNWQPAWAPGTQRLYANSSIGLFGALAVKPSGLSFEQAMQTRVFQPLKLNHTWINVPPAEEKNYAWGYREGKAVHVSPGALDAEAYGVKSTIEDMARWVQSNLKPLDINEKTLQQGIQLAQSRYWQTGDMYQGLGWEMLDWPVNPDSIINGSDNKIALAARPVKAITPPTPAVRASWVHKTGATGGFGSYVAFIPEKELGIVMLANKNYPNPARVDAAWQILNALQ
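20 mM phosphate pH 7.0 + 0.01% (detergent screen) or 0.0001% Triton X-100; 5.3 nM AmpC reagent; cpd preinc 15 min RT; nitrocefin (800 uM stock) to start; A480 q20 s × 4 min; Activity was normalised to no-enzyme and no-compound control wells.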
Pf growth 48h = inhibits P. falciparum growth in the first generation, 48 h | P. falciparum luciferase growth in erythrocytes, 48 h | Potency, µM (series often up to 28.7 µM), for the others: at the top dose activity change, negative = inhibition, actives largely listed as inhibitors | actives 5.9% (n = 310,000) | AID 504832
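Read-out is firefly luciferase luminescence from an integrated reporter in P. falciparum, so falling signal marks reduced parasite growth. Infected erythrocytes were at 2% hematocrit and 0.1% parasitemia (final) in Albumax-supplemented RPMI 1640.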
AmpC no deterg = inhibitors of E. coli AmpC beta-lactamase without detergent; AmpC nitrocefin hydrolysis, absorbance 480 nm, 0.0001% Triton; Potency, µM (doses to about 57.1 µM), for the others: top-dose activity change, negative = inhibition, usual class: inhibitors; actives 0.52% (n = 330,000); AID 485341;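 note: plate controls were no compound for no effect and no enzyme for full effect; nearly all actives have a fitted effect of over 20% in size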
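20 mM phosphate pH 7.0 + 0.01% (detergent screen) or 0.0001% Triton X-100; 5.3 nM AmpC reagent; cpd preinc 15 min RT; nitrocefin (800 uM stock) to start; A480 q20 s × 4 min; Activity was normalised to no-enzyme and no-compound control wells.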
HCV inh = inhibitors of hepatitis C virus infection | Potency, µM (doses to about 41.8 µM), inactives show at the top dose activity change, negative = inhibition, hits mostly inhibitors | Huh7.5.1 HCVcc-Cre infection, luciferase reporter, 44 h | actives 3.4% (n = 340,000) | AID 651820
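Seed cells (1,000/well) for 4 h; treat with compound and infect with HCVcc-Cre, moi about 0.5. Incubate 44 h, then detect luciferase activity.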
* = called active by the depositor; ? = inconclusive; . = not tested or not shown; [ ] = remark or other dose. Shown are actives, neighbours in structure and some others; about 11% of the full set was active somewhere. Calls come from the whole dose curve; as a rule, active = well fitted curve in the direction sought with a large enough effect; inconclusive = small, poorly fitted or top-dose-only effect, or another doubt; inactive = no such curve, though single readings can be large; an effect the other way counts as inactive or inconclusive. Unless noted, % is set by controls: 0 for no effect and ±100 for the full control effect; potency is the fitted concentration of half-maximal effect.

SMILES	Pf growth 96h	AMA1 RON2 block	AmpC detergent	Pf growth 48h	AmpC no deterg	HCV inh
CCOc1ccc(N2CC(C(=O)Nc3cccnc3)CC2=O)cc1 (stereo unspecified)	11.7µM*	-4.7%	0.2%	-20.8%	-12.9%	3.3%
COc1ccccc1-n1c(SCC(N)=O)nnc1-c1ccccc1	1.65µM*	0.9%	-1.7%	-15.3%	-5.4%	4.0%
CCC(=O)c1cn(CC(=O)Nc2ccccc2F)c2ccccc12	?	4.2%	-15.0%	-1.3%	-22.7%	-27.1%
CCc1noc(C)c1C(=O)Nc1ccc(Cl)c(S(=O)(=O)N2CCCCC2)c1	?	5.1%	0.0%	9.28µM*	-17.6%	?
c1ccc2c(c1)oc1c(NCC3CCCO3)ncnc12 (stereo unspecified)	19.0%	1.1%	-2.5%	50.9%	-6.0%	-24.9%
COc1cccc(NC(=O)c2cccc(N3C(=O)C4CCC(C)CC4C3=O)c2)c1 (stereo unspecified)	4.15µM*	-7.0%	?	2.33µM*	-11.3%	-2.7%
CCOc1ccc2oc(C(=O)N(C)CC(=O)Nc3ccc(OCC)c(OCC)c3)c(C)c2c1	11.7µM*	-6.2%	?	?	121.6%	?
OC(CCN1CCCCC1)(c1ccccc1)c1ccccc1	?	-5.5%	-2.6%	?	-47.0%	-1.6%[8.37 µM]
c1cncc(CNc2nc(-c3cccnc3)nc3ccccc23)c1	?	-7.9%	3.2%	?	-22.0%	22.4µM*
CCN(CC)CCn1c(NCc2ccco2)nc2ccccc21	-37.2%	5.6%	?	-15.7%	-21.9%	17.3%
Cc1cccn2c(/C=N/OCc3ccc(F)cc3)c(-c3ccc(Cl)cc3)nc12	11.7µM*	0.1%	-9.7%	?	-7.2%	?
CN(C)C(=O)CCc1ccc2c3c([nH]c2c1)[C@]1(CCC2CCCC2)[C@@H](C(=O)N2CCOCC2)C[C@H](CC(=O)NCCN2CCOCC2)C(=O)N1CC3	.	7.7%	.	.	177.8%	0.316µM*
CCOC(=O)c1ccc(NC(=O)CC2C(=O)N(c3ccc(C)cc3)C(=O)N2C2CCCC2)cc1 (stereo unspecified)	.	.	-0.3%	.	.	.
Cn1c(SCc2cccc([N+](=O)[O-])c2)nc2ccccc2c1=O	10.4µM*	-16.5%[11.6 µM]	-0.7%	5.22µM*	10.6%	-25.1%
O=C(Nc1ccccc1F)c1nc(SCc2ccccc2F)ncc1Cl	.	.	20.3%	.	.	.
Cc1ccc(C(=O)Nc2ccc(Cl)c(-c3nc4ncccc4o3)c2)c(C)c1	.	.	18.8%	.	.	.
O=C(Nc1cc(S(=O)(=O)N2CCCCC2)ccc1O)c1ccccc1NS(=O)(=O)c1ccc(F)cc1	?	40.1%	0.8%	-20.5%	-25.4%	18.2%
Cn1c(=O)c2nc(SCC(=O)Nc3ccc(Cl)c(Cl)c3)n(C)c2n(C)c1=O	.	.	1.4%	.	.	.
Cn1c(=O)c2cc(S(=O)(=O)NC(Cc3ccccc3)C(=O)Nc3ccc(F)cc3)ccc2n(C)c1=O (stereo unspecified)	.	.	10.8%	.	.	.
COc1ccc(OCC(=O)Nc2nc(-c3ccc(Br)cc3)ns2)cc1	.	.	8.7%	.	.	.
Cc1cccc(Cc2c(C)nc3nc(SCC(=O)NCc4ccc(F)cc4)nn3c2C)c1	.	.	-7.0%	.	.	.
COc1ccc2ccc(O)c(CN(C)CC(=O)Nc3ccccc3C(F)(F)F)c2c1	?	62.0%	0.9%	11.7µM*	-43.1%	2.4%
CCn1cc(C(=O)O)c(=O)c2cc(F)c(N3CCN(C(=S)NC(=O)c4ccccc4Cl)CC3)cc21	?	15.7%	0.8%	5.22µM*	-1.3%	-12.9%
C=C(C)C(=O)Nc1cccc(C2=NOC3(C2)C[C@H](C(N)=O)N(C(=O)c2ccccc2C(=O)c2ccccc2)C3)c1 (stereo partly specified)	13.1µM*	37.5%	2.0%	?	162.7%	7.5%
Cc1ncc(N=Nc2ccccc2Cl)c(-c2ccccc2)n1	?	25.1µM*	-10.7%	-19.9%	1.9%	-4.0%
SMILES	Pf growth 96h	AMA1 RON2 block	AmpC detergent	Pf growth 48h	AmpC no deterg	HCV inh
CCC(=O)Nc1nonc1-c1nc2ccccc2n1Cc1cccc2ccccc12	5.22µM*	-12.8%	?	?	-29.4%	?
COc1ccc(OC)c(Nc2nc(N)nc(CCl)n2)c1	?	6.0%	-1.8%	?	-19.7%	3.98µM*
COc1ccc(C(C)=O)cc1CS(=O)(=O)CC(=O)NCCc1c[nH]c2ccccc12	10.4µM*	16.1%	-23.8%	5.22µM*	-35.7%	12.6%
C=CCNC(=S)Nc1ccc(OC(F)F)c(Cl)c1	-16.1%	18.7%	-10.4%	-7.1%	-23.8%	11.2µM*
CN1/C(=C\C=C2C(=O)NC(=S)NC2=O)C(C)(C)c2ccccc21	-6.7%	2.3%	-2.6%	16.4%	-22.2%	-23.1%
NC(=O)c1ccc[n+](CC(=O)c2ccccc2)c1	-2.4%	0.0%	1.1%	52.6%	-20.9%	0.562µM*
Cc1ccccc1-c1cc(C(=O)N/N=C/c2cccnc2)c2ccccc2n1	-15.1%	13.1%	4.0%	10.4µM*	57.0%	-14.9%
Cc1ccc(N(C)S(=O)(=O)c2cccc(C(=O)N3CCN(Cc4ccccc4)CC3)c2)cc1	.	2.9%	.	.	232.4%	?
O=C(NCCCN1CCCCCC1)c1cc2c(=O)oc3ccccc3c2s1	23.1%	-19.5%	1.3%	2.94µM*	50.0%	?
O=C(c1ccc(F)cc1)N1CCN(S(=O)(=O)c2ccc3c(c2)OCCO3)CC1	.	5.0%	.	.	.	.
COc1ccc(C(C(=O)NC2CCCC2)N(C(=O)c2ccoc2C)c2ccc(C)c(C)c2)cc1 (stereo unspecified)	1.04µM*	-13.2%	-16.1%	?	4.0%	-25.2%
Cc1ccc(C(=O)Nc2cccnc2)cc1S(=O)(=O)N1CCCCCC1	?	-3.5%	4.3%	?	5.3%	.
COC(=O)c1c(NC(=O)C2CCCO2)sc2c1CCC2 (stereo unspecified)	-1.3%	-7.9%	-6.5%	.	25.5%	5.62µM*
